Compound activity: PubChem BioAssay, National Center for Advancing Translational Sciences (NCATS)
Abeta yeast res: restores growth of yeast expressing A-beta42 peptide; yeast expressing A-beta42, growth rescue, OD600, 48 h; response scale: 0% DMSO, 100% iron-clioquinol control; Potency, µM (top dose mostly 46.1 µM), actives largely listed as activators; hit rate 0.063% among 410,000; note: nearly all actives have a fitted effect of over 55% in size
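Yeast A-beta toxicity model in growth medium with pinned compounds, 48 h at 30 C; growth read as absorbance at 600 nm. Normalized to FeCl3/clioquinol equimolar mix (positive) and DMSO (negative).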
PTAP TSG101 blk: blocks PTAP/TSG101 interaction to inhibit HIV-1 budding; 340,000 tested, under 10 active; Q99816; AID 493005; Potency, µM (highest dose often 115 µM), inactives show at the top dose activity change, negative = inhibition, usual class: inhibitors; Fluorescence polarization, FITC-PTAP peptide / Tsg101 binding; active = well fitted inhibition curve with a large enough effect in the main read-out, with a control signal flat, not every such curve was filed as active; inconclusive = small, poorly fitted or top-dose-only effect, or effect the other way, or a change in a side signal; inactive = no such curve, though single readings can be large or run the other way; note: % of control where 0% means no effect
Target sequence (Q99816 whole entry, looked up): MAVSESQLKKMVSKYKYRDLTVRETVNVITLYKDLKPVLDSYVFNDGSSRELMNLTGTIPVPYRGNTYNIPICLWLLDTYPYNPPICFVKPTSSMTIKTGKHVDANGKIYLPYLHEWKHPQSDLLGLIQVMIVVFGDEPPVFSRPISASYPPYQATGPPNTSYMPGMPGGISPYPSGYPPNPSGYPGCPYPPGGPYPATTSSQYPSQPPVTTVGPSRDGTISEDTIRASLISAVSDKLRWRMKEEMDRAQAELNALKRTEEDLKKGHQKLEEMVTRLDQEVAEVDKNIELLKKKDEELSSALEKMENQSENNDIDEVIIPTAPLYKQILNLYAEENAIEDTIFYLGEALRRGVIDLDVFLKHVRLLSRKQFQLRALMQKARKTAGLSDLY
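Steps: Tsg101 binding domain dispensed (10 uM final), compounds pinned in DMSO, FITC-labeled PTAP-motif peptide added (50 nM final); after 20 min binding at room temperature, polarization measured.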
FUS yeast rescue: suppressors of FUS proteinopathy in yeast | S. cerevisiae FUS-expressing, growth rescue, OD600, 24 h | Potency, µM (doses to about 76.6 µM), hits mostly activators | hit rate 0.24% among 390,000;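 note: plate controls were DMSO vehicle for no effect and reference control for full effect; nearly all actives have a fitted effect of over 55% in size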
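Restored growth of FUS-toxic S. cerevisiae, read as 600 nm absorbance after 24 h at 30C in galactose medium (starting OD 0.005). Controls CP55940 and DMSO.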
aSyn yeast inh: alpha-synuclein toxicity inhibition in yeast; AID 652106; Potency, µM (titrated, usually from 46.1 µM), for inactives: at the highest dose growth rescue (activation), actives largely listed as activators; hit rate 0.14% among 370,000; Yeast expressing alpha-synuclein, growth rescue, BacTiter-Glo, 24 h; note: % of control where 0% means no effect; nearly all actives have a fitted effect of over 65% in size
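Screening used galactose-induced yeast with toxic alpha-synuclein levels, exposed to compound for 24 hr at 30 deg C. Cell growth, read with BacTiter-Glo luminescence, gave the measured signal.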
TDP43 rescue: TDP-43 toxicity inhibition in yeast. TDP-43 expressing yeast growth rescue, BacTiter-Glo, 24 h. Potency, µM (doses to about 46.1 µM), without a hit: at the highest dose growth rescue (activation), hits mostly activators. hit rate 1.8% among 410,000. AID 652104; note: % of control where 0% means no effect; nearly all actives have a fitted effect of over 50% in size
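Yeast cells expressing TDP-43 under galactose induction are exposed to compounds for 24 hr at 30 deg C. BacTiter-Glo luminescence measures growth, so protective compounds score as activators.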
Starred values were filed as active, the others as inactive; i = inactive; ? = inconclusive; nt = not tested or not shown; ! = not active in a repeat; [ ] = dose if it differs, or a comment. Most compounds without a hit are left out; they make up all but 2.1% or so of the library. Unless noted, calls come from the whole dose curve; as a rule, active = well fitted curve in the direction sought with a large enough effect; inconclusive = small, poorly fitted or top-dose-only effect, or another doubt; inactive = no such curve, though single readings can be large; an effect the other way counts as inactive or inconclusive. Potency is the fitted concentration of half-maximal effect.

SMILES | Abeta yeast res | PTAP TSG101 blk | FUS yeast rescue | aSyn yeast inh | TDP43 rescue
O=C(NCc1ccccc1)C1Cc2c(-c3ccc4c(c3)OCO4)ccnc2O1 (centres undefined) | i | nt | i | 2.7% | 35.5µM*
N#CCCSc1nc(N2CCOCC2)c2c(c1C#N)CCCC2 | i | -16.0% | i | 14.9% | 17.8µM*
CCc1ccc2oc(-c3cc(N)ccc3Cl)nc2c1 | i | -1.5% | i | 3.2% | 17.8µM*
COc1ccc(CN2CSC(=S)N(Cc3ccccc3)C2)cc1 | nt | -1.5% | i | -26.1% | ?
CCCn1ccc2c(OCC(=O)Nc3ccc(OC)c(OC)c3)cccc2c1=O | i | nt | i | nt | 0.0%
c1ccc(-c2cc(-c3ccccc3)n3ncnc3n2)cc1 | i | -9.5% | i | 1.7% | 0.0%[0.397 µM]
CCCn1c2ccccc2c2cnn(CC(=O)Nc3cc(OC)c(OC)c(OC)c3)c(=O)c21 | i | nt | i | nt | 4.3%
COc1ccc(OC)c(C2=NS(=O)(=O)N(C)C(C(=O)Nc3ccc(F)cc3F)=C2)c1 | i | -2.5% | i | -2.4% | 35.5µM*!
Cc1cc(-c2n[nH]c(=S)n2N=Cc2c3ccccc3cc3ccccc23)n[nH]1 | nt | nt | i | nt | nt
COc1ccc(-c2cc(C(=O)Nc3ccc(C)c(N)c3)c3ccccc3n2)cc1 | i | -8.0% | 14.1µM* | -14.2% | ?
CCOC(=O)[C@]12CCCC=C1N(Cc1ccc(Cl)cc1Cl)C(=O)[C@H](CC(=O)N1CCCC1)C2 | i | nt | i | 0.9% | 10.6%
Cc1ccc2nc(-c3ccc(C)c(NC(=O)COc4ccc(Br)cc4)c3)oc2c1 | nt | nt | nt | -0.4% | nt
CCOc1ccc(NC(=O)CSc2nc3nc(C)c(Cc4ccccc4)c(C)n3n2)cc1 | i | nt | i | nt | 25.1µM*
Cc1nc(-c2ccc(F)cc2)sc1CCNC(=O)c1cccs1 | i | nt | i | nt | 8.91µM*
C=C(C)Cn1c(SCC(=O)Nc2cc(C)ccc2C)nc2sc3c(c2c1=O)CCCC3 | i | nt | i | nt | -2.3%
CCC1CCCCN1C(=O)CSc1nnc(-c2ccc(OC)c(OC)c2)o1 (centres undefined) | i | nt | i | nt | 27.9%
Cc1nc2c(nc1C)C(=O)c1ccccc1C2=O | i | -0.9% | nt | -8.5% | 17.8µM*
O=C(CC1N=C2c3ccccc3N=C(SCC(=O)Nc3ccc(F)cc3)N2C1=O)NCc1cccs1 (centres undefined) | i | nt | i | nt | 13.4%
CC(C)Oc1cccc(C(=O)Nc2ccc(-c3nc4cc(Cl)cc(Cl)c4o3)cc2)c1 | i | nt | i | nt | 21.5%
C/C(=N\Nc1ccc(C(=O)O)cc1)c1ccc(Br)cc1 | i | -4.7% | i | -1.2% | 10µM*
CCc1cccc(C)c1NC(=O)c1cc(S(=O)(=O)N(Cc2ccc(C(=O)OC)cc2)Cc2ccc(OC)c(OC)c2)ccc1F | i | nt | i | nt | 22.5%
Cc1ccccc1NC(=O)c1sc(Cl)nc1C | i | -0.2% | i | -0.3% | ?
O=C(CCn1c(=O)c2cccn2c2cccnc21)N1CCN(c2cccc(C(F)(F)F)c2)CC1 | i | nt | i | nt | 25.1µM*
Cc1ccc(CNC(=O)c2sc3nc(-c4ccc(F)cc4)ccc3c2N)cc1 | i | nt | 25.1µM* | nt | 7.8%
CCOC(=O)c1c(NC(=O)COc2cccc(C)c2C)sc2c1CCC(CC)C2 (centres undefined) | i | nt | i | nt | 0.0%
Cc1cc(C)cc(NC(=O)C(=O)NCC(c2cccnc2)N2CCN(c3ccccc3)CC2)c1 (centres undefined) | i | nt | i | nt | 14.9%
COc1ccc(C2CC(c3ccc(C(F)(F)F)cc3)=NN2c2ccc(S(N)(=O)=O)cc2)cc1 (centres undefined) | i | 0.6% | ? | ? | 12.6µM*
FC(F)(F)c1cnc(Nc2ccc(N3CCOCC3)cc2)c(Cl)c1 | i | -5.6% | i | 3.3% | 12.6µM*
CCOc1ccc(-c2nc(CSCC(=O)N3CCN(c4cccc(C(F)(F)F)c4)CC3)c(C)o2)cc1 | i | nt | 22.4µM* | nt | 8.9%
O=S1(=O)N[C@H](Cc2ccccc2)COc2cc(N3CCCC3)ccc21 | nt | nt | i | nt | nt
